Shown are actives, neighbours in structure and some others; about 6.1% of the full set was active somewhere.
D3 ag = agonists of human D3 dopamine receptor | D3R DiscoveRx beta-arrestin cells, luminescence, 90 min | 410,000 tested, 0.58% active | AID 652048 | max activation, %; in the data active means max activation above about 30%
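Agonist mode: compounds and dopamine controls were applied to plated cells for 90 min at 37 degrees C after an overnight attachment at 1500 cells/well. Luminescent read-out followed 30 - 60 minutes at room temperature with DiscoveRx detection reagent.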
D1 ag = activates the human D1 dopamine receptor; activation, % at 2 µM; HEK293 T-REx D1 cells, calcium flux, agonist mode; AID 504660; P21728; 360,000 tested, 1% active; in the data active means activation above about 30%
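Inducible HEK293 T-REx D1 cells, force-coupled to calcium signalling, were plated at 4000 cells/well with tetracycline and held overnight at 30 C. After no-wash calcium dye loading, compound-evoked calcium rise over 180 s flagged agonists.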
D1 antag = blocks dopamine activation of the human D1 receptor; HEK293 TREx D1 cells, calcium flux, dopamine EC80; hits give low values; activity change, negative = inhibition, % at 10 µM; 360,000 tested, 3.2% active; in the data active means activity change below about -30%
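Antagonism measured as reduced calcium response to an EC80 dopamine addition following 180 s compound pre-read; cells were inducible HEK293 Trex D1 plated overnight at 30 C, read kinetically at 1 cycle/sec.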
D3 antag = blocks the human D3 dopamine receptor; 360,000 tested, 2.5% active; AID 652054; D3R cells, DiscoveRx beta-arrestin luminescence, antagonist mode; hits give low values; max response, negative = inhibition, %; P35462; in the data active means max response below about -50%; inconclusive means no clear call, values can overlap the other calls
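Cells plated overnight at 1500 cells/well, then exposed to library compounds with dopamine controls for 90 minutes at 37 degrees C. DiscoveRx reagent added for 30–60 minutes at room temperature; luminescence read, quantitative HTS format.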
ERG Ets-DNA blk = inhibitors of human ERG Ets domain-DNA interaction; P11308; fluorescence polarization, His-ERG Ets domain / labelled DNA; Potency, µM (series often up to 76.9 µM), actives largely listed as inhibitors; 370,000 tested, 0.028% active; AID 624246; active means well fitted inhibition curve with a large enough effect in the polarisation, with a control signal flat; inconclusive means small, poorly fitted or top-dose-only effect, or effect the other way, or a change in a side signal; inactive means no such curve, though single readings can be large or run the other way; the % refers to the polarisation;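 further: polarization taken with two DNA probes labelled with fluorescein and Texas red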
Target sequence (P11308 whole entry, looked up, the tested form may be a part): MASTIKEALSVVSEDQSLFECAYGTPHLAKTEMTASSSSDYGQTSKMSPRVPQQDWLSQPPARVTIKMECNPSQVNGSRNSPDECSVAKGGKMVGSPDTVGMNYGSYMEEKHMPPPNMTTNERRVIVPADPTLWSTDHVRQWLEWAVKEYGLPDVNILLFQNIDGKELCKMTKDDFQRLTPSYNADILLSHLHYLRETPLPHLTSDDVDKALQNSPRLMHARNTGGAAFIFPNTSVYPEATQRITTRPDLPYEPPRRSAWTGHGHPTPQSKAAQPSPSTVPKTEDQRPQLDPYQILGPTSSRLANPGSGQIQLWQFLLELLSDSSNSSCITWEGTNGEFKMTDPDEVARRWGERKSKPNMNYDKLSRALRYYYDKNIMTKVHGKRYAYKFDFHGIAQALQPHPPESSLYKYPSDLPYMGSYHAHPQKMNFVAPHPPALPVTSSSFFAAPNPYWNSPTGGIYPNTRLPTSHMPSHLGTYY
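His-tagged ERG Ets domain (1 uM in the protein solution; 300mM KCl, 50mM Tris-HCl, 1mM EDTA, 1mM DTT, pH 7.5) received compound, then a probe mix of 5 nM fluorescein-DNA and 100nM Texas-615-DNA. Fluorescence polarization was read for both dyes.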
D1 PAM = enhances dopamine response at the human D1 receptor; potentiation, % at 10 µM; HEK293 TREx D1 cells, calcium flux, dopamine EC20 potentiation; 360,000 tested, 0.036% active; P21728; in the data active means potentiation above about 30%
Numbers stand for hits; 0 = inactive; ? = inconclusive; - = not tested or not shown.

SMILES	D3 ag	D1 ag	D1 antag	D3 antag	ERG Ets-DNA blk	D1 PAM
Cc1ccc(OCCCN2CCOCC2)cc1	0	0	0	?	0	0
CS(=O)(=O)c1ccc(Cl)c(C(=O)NC2CCSc3ccccc32)c1 (stereo unspecified)	0	0	-45	0	0	0
Cc1ccc(-c2csc(N3CCN(c4cc5c(cc4Cl)nc(C(C)N)n5CCCO)CC3)n2)cc1 (stereo unspecified)	0	0	0	0	0	0
N#Cc1ccccc1S(=O)(=O)N1CCN(S(=O)(=O)c2ccc3c(c2)OCCO3)CC1	-	0	-36.8	-	-	0
Cc1[nH]c(=S)c(C#N)c(C)c1Cc1ccc(Cl)cc1Cl	0	0	-50.8	0	0	0
C(=N\N1CCN(Cc2ccccc2)CC1)/c1ccc(-c2ccccc2)cc1	0	0	-	0	0	0
COc1ccccc1NC(=O)CCC(=O)Nc1nnc(C(F)(F)F)s1	0	0	0	0	0	0
Cc1c(Cl)ccc(S(=O)(=O)N2CCN(C)CC2)c1Cl	0	-	-	?	-	-
COc1cnc(-c2ccccn2)nc1N(C)c1ccccc1	0	0	0	-68	0	0
COC(=O)c1ccc(CN2C(=O)NC3(CCC(C)CC3)C2=O)o1 (stereo unspecified)	0	0	0	-65	0	0
Cc1c(Cl)cccc1NC(=O)CCN1CCCCC1	0	0	0	-58	0	0
COc1ccc(NC(=O)c2nc(S(C)(=O)=O)ncc2N(Cc2ccc(C)cc2)Cc2ccco2)cc1Cl	0	0	0	-	0	0
O=C(OCCN1CCOCC1)c1cccnc1	0	0	0	0	0	0
O=C1CCc2cc(S(=O)(=O)NCCc3ccc(Cl)cc3)cc3c2N1CC3	0	0	0	0	0	0
Cc1cccc(N2C(=O)N(c3ccccc3C)C3CS(=O)(=O)CC32)c1 (stereo unspecified)	0	0	0	-53	0	0
COC(=O)c1cn(-c2ccccc2)c(C)c1C(=O)OC	0	50	0	0	0	0
O=C(COc1ccc2c3c(c(=O)oc2c1)CCCC3)NCCCN1CCOCC1	0	0	-30	0	0	0
CCOC(=O)Cc1ccc(Nc2nc(NC)nc3ccsc23)cc1	0	-	-	-78.2	-	-
CSc1ccc(-c2nc3c(C)cccn3c2Nc2ccc3c(c2)OCCO3)cc1	0	0	0	-	0	0
CCOC(=O)C1CCCN(CCC(=O)Nc2c(C(=O)OC)[nH]c3cc(OC)ccc23)C1 (stereo unspecified)	0	0	0	0	0	0
COc1cc(NC(=O)c2cc([N+](=O)[O-])ccc2NC(=O)CNC2CCCCC2C)cc(OC)c1 (stereo unspecified)	49	0	0	0	0	0
Cc1cccc(C)c1-n1nnnc1C(C1CC1)N1CCN(C/C=C/c2ccccc2)CC1 (stereo unspecified)	0	-	-	-79	-	-
S=C(S)OC1CC2CC1C1CCCC21 (stereo unspecified)	0	-	-	-80	0	-
CCc1ccc(NC(=O)c2ccc(F)c(S(=O)(=O)N3CCC(C)CC3)c2)cc1	0	0	0	-	0	0
O=C(CSc1nc2c([nH]c3ccccc32)c(=O)n1-c1ccc(F)cc1)N1CCCCCC1	32.8	0	0	-	0	0
SMILES	D3 ag	D1 ag	D1 antag	D3 antag	ERG Ets-DNA blk	D1 PAM
Oc1ccccc1/C=N/Nc1ccnc(SCc2ccccc2)n1	0	0	0	-69	0	0
O=C(COc1ccc(Br)cc1Br)Nc1ccc(S(=O)(=O)Nc2ncccn2)cc1	0	0	0	-	0	0
O=C(C1CCC(CNS(=O)(=O)c2cccs2)CC1)N1CCN(c2ccc(F)cc2)CC1 (stereo unspecified)	45	0	0	0	0	0
Cc1ccc(-n2nc(C(=O)O)nc2-c2ccccc2)cc1	0	0	0	-51	0	0
CCN1CCN(C(=O)/C=C/c2ccc(OC)c(OC)c2)CC1	0	0	0	0	0	0
Cc1cc(C)cc(Oc2ccc(S(=O)(=O)N3CCN(C)CC3)cn2)c1	0	0	0	0	0	0
